SUMO Mot1 rescue – blocks SUMOylation pathway, rescuing yeast Mot1-301 growth; 320,000 compounds, 1% hits; S. cerevisiae Mot1-301 growth rescue, ATP luminescence, 38.5C; percent above DMSO median, 100 means doubled; growth rescue, % at 18.8 µM; AID 2716;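 active = every valid replicate shows activation above 250% relative to neutral control wells; inactive = the rest, any valid replicate at or below 250%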
NTR1 ag – NTR1 (human) agonism | activation, % at 20 µM | NTR1-U2OS beta-arrestin-GFP spot imaging, agonist mode | 330,000 compounds, 0.17% hits | AID 493036;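 active = activation at or above 40% of the spot to cytoplasm intensity ratio, with at least 20 cells analyzed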
Target sequence (P30989 whole entry, looked up): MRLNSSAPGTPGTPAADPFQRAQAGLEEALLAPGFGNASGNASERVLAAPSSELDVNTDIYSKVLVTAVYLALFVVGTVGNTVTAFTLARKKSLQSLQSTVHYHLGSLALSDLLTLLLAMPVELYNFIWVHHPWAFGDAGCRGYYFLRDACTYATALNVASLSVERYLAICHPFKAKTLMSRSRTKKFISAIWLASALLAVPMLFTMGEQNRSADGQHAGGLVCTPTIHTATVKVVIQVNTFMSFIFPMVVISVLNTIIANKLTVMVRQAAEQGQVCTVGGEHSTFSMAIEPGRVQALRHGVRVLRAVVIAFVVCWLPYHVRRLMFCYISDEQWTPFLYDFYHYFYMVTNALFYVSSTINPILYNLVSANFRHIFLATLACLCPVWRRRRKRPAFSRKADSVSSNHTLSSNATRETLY
AI-2 QS modul – modulators of Vibrio harveyi AI-2 quorum sensing system; Vibrio harveyi JMH597 AI-2 luminescence/OD600 ratio, 9 h; stronger effect = lower value; strain lacks LuxN and CqsS sensors; 0 = neutral-control median; activity change, % at 7.5 µM; 300,000 compounds, 0.4% hits; AID 2094; in the data active = activity change below about -75%, passing the limit was not always enough;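 note: luminescence divided by OD600 gain over 9 h not by final OD600 alone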
AHR activator – human AHR activation | P35869 | AHR-responsive luciferase reporter cells, luminescence | activation, % at 5 µM | 320,000 compounds, 2.5% hits; in the data active = activation above about 47%
H9c2 protect – protects H9c2 cardiomyocytes from peroxide injury. 360,000 compounds, 0.63% hits. protection from H2O2 cell death, % at 20 µM. H2O2 injury protection, ATPLite, 2 h;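 active = compounds giving at least 50% protection of heart cells from peroxide-induced death in the single-dose screen, raw or plate-pattern-corrected value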
GRIN3A LBD mod – modulates the human NR3A ligand-binding domain; NR3A LBD differential scanning fluorimetry, Tm shift; 0% = protein alone, 100% = glycine-bound protein; Tm shift relative to glycine control, % at 25 µM; 340,000 compounds, 2.5% hits;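 active = melting temperature shift of at least 10% of the positive control shift, at one fixed dose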
Large screens that a line does not name were inactive. Only some compounds are listed: those with a hit (about 6.2% of all), similar ones and a draw of the others.

CN(Cc1ccnc2ccccc12)C(=O)C1CCC(=O)N(Cc2ccccc2F)C1 (stereo not drawn)	none
CC(C)C[C@@H](CN1CCCC1CN1C(=S)NC[C@@H]1Cc1ccc(O)cc1)N1C[C@H](Cc2ccc(O)cc2)N(CCc2ccccc2)C1=S (stereo partly drawn)	GRIN3A LBD mod 24 (no result: SUMO Mot1 rescue, NTR1 ag, AI-2 QS modul, AHR activator)
CN(CC(=O)Nc1ccccc1Br)C(=O)c1ccccc1-c1nc2ccccc2s1	none
Cc1nc(CSc2ccc(Cl)cc2)cc(NCc2ccccc2)n1	none
COC(=O)C[C@@H]1C[C@@H]2c3cc(NS(=O)(=O)c4ccccc4)ccc3O[C@@H]2[C@@H](CO)O1	none (no result: SUMO Mot1 rescue, NTR1 ag, AI-2 QS modul, AHR activator, GRIN3A LBD mod)
CN(CC(=O)NCCCn1ccnc1)S(=O)(=O)c1ccc(Cl)cc1	none (no result: AI-2 QS modul)
c1ccc(NN=C2c3ccccc3-c3ccccc32)cc1	none (no result: SUMO Mot1 rescue, NTR1 ag, AI-2 QS modul, AHR activator)
Cc1ccc(C)c(N2N=C(C(=O)OCC(=O)N(C)c3ccccc3)CCC2=O)c1	none (no result: SUMO Mot1 rescue, AI-2 QS modul, AHR activator)
Cc1cc2nc(-c3ccc(SCC(=O)NC(C)C)nc3)[nH]c2cc1C	AHR activator 78 (no result: H9c2 protect, GRIN3A LBD mod)
Cc1nn(CCCC(=O)Nc2sc3c(c2C#N)CCC3)c(C)c1[N+](=O)[O-]	none
O=C(COc1cccnc1[N+](=O)[O-])N1CCN(S(=O)(=O)c2ccc3ccccc3c2)CC1	GRIN3A LBD mod 14
CC(=O)Nc1ccc2nc(NC(=O)CCc3ccccc3)sc2c1	GRIN3A LBD mod 22 (no result: SUMO Mot1 rescue)
CCCn1nc(C(=O)NNC(=O)CCCOc2ccc(OC)cc2)c2ccccc2c1=O	none (no result: AI-2 QS modul)
COc1ccccc1NS(=O)(=O)c1cccc(C(=O)N2CCN(Cc3ccc4c(c3)OCO4)CC2)c1	none
O=C1COc2ccc(-c3csc(=Nc4ccc(OC(F)F)cc4)n3CC3CCCO3)cc2N1 (stereo not drawn)	none
CCC(=O)c1ccc(OCc2ccccc2)c(OC)c1	GRIN3A LBD mod 11.1
Cc1cc(NS(=O)(=O)c2ccc(NC(=O)c3oc4ccccc4c3C)cc2)no1	GRIN3A LBD mod 13.6
Cc1ccc(C)c(OCC(=O)NNC(=O)CSC(=S)N2CCCC2)c1	SUMO Mot1 rescue 331.6
COc1ccc(S(=O)(=O)NCC(=O)NCc2cc(=O)n(C)c(=O)n2C)cc1	none
Cc1cccc(Nc2ncnc(N)n2)c1	SUMO Mot1 rescue 541
Cc1c(C)n2c(SCC(=O)N3CCCCC3)nnc2[nH]c1=O	none
CCOc1ccc(N2C(=O)CC(N3CCC(NC(=O)Nc4ccccc4)CC3)C2=O)cc1 (stereo not drawn)	GRIN3A LBD mod 13.6
O=C(Nc1ccccc1)Nc1nnc(Cc2ccc(F)cc2)s1	none
Cn1c(Cn2c(=O)sc3ccccc32)nnc1SCC(=O)Nc1ccc2c(c1)OCO2	AHR activator 59.1
CCN(CC)C(=O)C1CCCN(C(=O)c2cc(COc3cccc(OC)c3)on2)C1 (stereo not drawn)	none
N#C/C(=N\Nc1ccc(Cl)c(Cl)c1)C(=O)C1CC1	GRIN3A LBD mod 12.0
Cc1ccc(C)c(-c2cc(C(=O)N/N=C/c3cccnc3)c3ccccc3n2)c1	H9c2 protect 56
Cc1ccccc1CS(=O)(=O)Cc1ccc(C(=O)NCC2CCCO2)o1 (stereo not drawn)	none
O=C(O)CCCCCNC(=O)OCC1c2ccccc2-c2ccccc21	none
CCN1CCN(c2c(Cl)cccc2NC(=O)c2cc3ccccc3o2)CC1	none
Cc1ccccc1-c1cc(=O)c2ccccc2o1	none (no result: AI-2 QS modul)
CCc1nc2ccc(C(=O)Nc3cc(-c4ccccc4)ccc3OC)cn2c1N(C)Cc1nccs1	H9c2 protect 75 (no result: SUMO Mot1 rescue, NTR1 ag, AI-2 QS modul, AHR activator, GRIN3A LBD mod)
Cc1ccc(-c2ccc(C(=O)Nc3cccc(F)c3)o2)c2ccccc12	GRIN3A LBD mod 17
C=CCn1c(=O)c(C(=O)Nc2ccccc2O)c(O)c2ccccc21	AHR activator 63
Cc1ccccc1S(=O)(=O)N1[C@@H](c2ccc(Cl)cc2)C(C(=O)O)=CC[C@H]1c1ccc(Cl)cc1	none (no result: AI-2 QS modul)
CC(C)c1c(C(=O)N/N=C/c2c[nH]c3ccccc23)nnn1-c1nonc1N	GRIN3A LBD mod 38
CCN(CC)CCN(C(=O)c1ccc(S(=O)(=O)N(CC)c2ccccc2)cc1)c1nc2c(OC)ccc(OC)c2s1	GRIN3A LBD mod 12
NNC(=O)c1cc(C2CC2)nc2ccc(Br)cc12	none (no result: AHR activator)
O=C(CCC1CCCN(C(=O)CCCc2ccccc2)C1)N1CCN(c2ccccn2)CC1 (stereo not drawn)	none
COC(=O)c1ccccc1S(=O)(=O)N1CCC(C(=O)OC(C)C(=O)N(C)Cc2ccccc2)CC1 (stereo not drawn)	none (no result: SUMO Mot1 rescue, NTR1 ag, AI-2 QS modul, AHR activator)
Cc1c(-c2cc(Br)ccc2O)nc2cc3c(cc2c1C)OCO3	AHR activator 62.7
CCc1ccc(C2=CSC3=NCCN23)cc1	none
C=CCn1c(SCC(=O)Nc2ccccc2OC)nc2c([nH]c3ccccc32)c1=O	none
c1csc(-c2nnc(Cc3cccc4ccccc34)o2)c1	none
Oc1ccc(/C=N/Nc2nccnc2Cl)c(O)c1	H9c2 protect 52.3, GRIN3A LBD mod 17.6
CC(=O)Nc1ccc(C#Cc2ccc(NC(C)=O)cc2)cc1	GRIN3A LBD mod 29
COC(=O)c1cc2ccc(OC)c(OC)c2c(=O)s1	none
CCOc1ccc2oc(C(=O)NCC(c3ccco3)N(C)C)c(C)c2c1 (stereo not drawn)	none (no result: SUMO Mot1 rescue, AI-2 QS modul, AHR activator)
Cn1c(OCC2CCCO2)nc2cc(-c3ccccc3)sc2c1=O (stereo not drawn)	none (no result: SUMO Mot1 rescue, NTR1 ag, AI-2 QS modul, AHR activator, GRIN3A LBD mod)
COc1ccccc1CNCc1ccc(C)cc1	none
c1ccc(-n2cnc3cc(NCc4cccs4)ccc32)cc1	none
Clc1ccc(-c2nc(-c3ccccn3)no2)cc1Cl	AHR activator 72.2
CCCc1cc(=O)oc2cc(OC(=O)CN3C(=O)NC4(CCCC4)C3=O)ccc12	H9c2 protect 61
O=C(COC(=O)c1n[nH]c2ccccc12)c1cccc(Br)c1	AI-2 QS modul -92
Cn1c(=O)c2c(nc(N3CCCCCC3)n2CCSc2nc3ccccc3o2)n(C)c1=O	SUMO Mot1 rescue 422.6
COCCN(Cc1nnc(-c2cccs2)o1)C(=O)CN1C(=O)NC2(CCCCC2)C1=O	none (no result: AI-2 QS modul)
COc1ccc(Cl)cc1C(=O)Nc1cccnc1Cl	none (no result: AI-2 QS modul)
CC(=O)Nc1nc(C)c(-c2csc(Nc3ccc(O)cc3)n2)s1	AHR activator 48.9 (no result: AI-2 QS modul)
CCCCNC(=O)C(NC(=O)c1cccnc1)C(=O)c1ccccc1 (stereo not drawn)	none (no result: SUMO Mot1 rescue, NTR1 ag, AI-2 QS modul, AHR activator, GRIN3A LBD mod)
CNc1ccc(/C=C(\CCC(=O)O)c2nc3ccccc3s2)cc1[N+](=O)[O-]	GRIN3A LBD mod 25
Cn1c(SCC(=O)N2CCN(c3ccccc3)CC2)nnc1-c1ccncc1	GRIN3A LBD mod 11.4
Cc1ccc(C(=O)NNC2=Nc3cccc4cccc2c34)cc1	AHR activator 78.8
COc1ccc(/C=N/Nc2ncnc(Cl)c2N)cc1OC	none
COc1cc(C[C@@H](C)[C@@H](C)Cc2ccc(O)c(OC)c2)ccc1O	none (no result: AI-2 QS modul)
Cc1ccc(C)c(OCCNc2ncccc2[N+](=O)[O-])c1	none
CC1(C)C2(C#N)C(=O)NC(=O)C12C#N (stereo not drawn)	none (no result: SUMO Mot1 rescue, NTR1 ag, AI-2 QS modul, AHR activator)
CCCCNc1nc2c(S(=O)(=O)c3ccccc3)nnn2c2ccccc12	GRIN3A LBD mod 15.3
COc1ccc(-c2cc(C(=O)Nc3c(F)cc(F)cc3Br)no2)cc1	none

High-throughput results (PubChem BioAssay)
